Records with an inconclusive call do not appear. The source made the active and inactive calls. Calls come from the whole dose curve; as a rule, active = well fitted cell-killing curve with a large enough effect; inconclusive = small, poorly fitted or top-dose-only effect; inactive = flat fitted curve, though single readings scatter.
Experiment: qHTS of pediatric cancer cell lines to identify multiple opportunities for drug repurposing: Primary screen for BT-12 cells (AID 1347101); note: nearly all actives have a fitted effect of over 25% in size
Details: BT-12 viability, CellTiter-Glo luminescence, 48 h; series mostly up to 57.3 µM
From the text: Drug repurposing or repositioning has been offered as a strategy for drug development in oncology programs. This approach has special potential for childhood cancers and other rare or orphan diseases, where the expected return on new drug development has been a disincentive to pharmaceuticals.
In this project we exploit the poly-pharmacology of drugs to discover new indications via phenotypic screening of a panel of 19 well-characterized cell lines derived from solid tumors seen in children and adolescents. The goal is to identify approved drugs with previously unrecognized anticancer properties that has the potential to reveal new mechanisms and biological processes involved in carcinogenesis or drug resistance. We employed a titration-based paradigm (quantitative high-throughput screening or qHTS), where all compounds were tested at multiple concentrations for their effect on cell viability. Concentration-response curves (CRCs) were derived directly from the primary screen, and both potency and efficacy values were used to identify compounds with robust bioactivity profiles. We screened the NIH Chemical Genomics Center (NCGC) Pharmaceutical Collection (NPC) and Mechanism Interrogation Plate (MIPE) small molecule collections of approved and investigational compounds against these cell lines; and measured metabolically active cells after 48 hours of compound treatment as a proxy for cell viability.
Assay Submitter: Nathalia J. Martinez, National Center for Advancing Translational Sciences, National Institutes of Health, Rockville, MD, USA; email: natalia.martinez@nih.gov
[1] Shen, M et al. Quantitative high-throughput phenotypic screening of pediatric cancer cell lines identifies multiple opportunities for drug repurposing. Oncotarget 2017 Dec 19;9(4):4758-4772. PMID 29435139.
The cells were obtained from University of North Carolina (UNC), Pediatric Preclinical Testing Program (PPT), and Coriell Institute (CI).
qHTS cell viability assay:
Cells were assayed in growth media at a density of 500-1,000 cells/well. Five microliters of cells were dispensed into 1,536-well, white, solid-bottom, TC-treated plates (Greiner Bio One) using a multidrop dispenser and incubated at 37 degrees C, 5% CO2, under a humidified atmosphere for 5 hours. Twenty-three nanoliters of compounds and controls (neutral control DMSO or positive control bortezomib at final concentration of 2.3 µM) were subsequently transferred by Kalypsys pintool. For primary screens, the MIPE collection was tested at 11-point dilutions (final concentrations range from 0.78 nM to 46 µM) and the NPC collection at 8-point dilutions (final concentrations range from 0.59 nM to 46 µM). Compounds tested in follow-up screens were assayed at 11-point dilutions. Cells were incubated for 48 hours, followed by addition of 3 µL of CellTiter-Glo (Promega). After a 15 min incubation at room temperature, samples were analyzed for luminescence intensity using a ViewLux High-throughput CCD imager equipped with clear filters.
Potency is the fitted concentration of half-maximal effect.

Compound | Potency
CC(C)c1ccc(Cn2ccc3c4c(N)nc(NC5CC5)nc4ccc32)cc1 | 4.32 µM (active)
C[C@@]12O[C@@H](C[C@]1(O)CO)n1c3ccccc3c3c4c(c5c6ccccc6n2c5c31)CNC4=O | 8.63 µM (active)
CCc1c2c(nc3ccc(O)cc13)-c1cc3c(c(=O)n1C2)COC(=O)[C@]3(O)CC | 0.193 µM (active)
COC(=O)Nc1ccc(-c2nc(N3CCOCC3)c3cnn(C4CCN(Cc5cccnc5)CC4)c3n2)cc1 | 1.09 µM (active)
Cc1[nH]c2ccccc2c1CCNCc1ccc(C=CC(=O)NO)cc1 | 0.611 µM (active)
COc1cc2c(cc1-c1c(C)noc1C)ncc1[nH]c(=O)n([C@H](C)c3ccccn3)c12 | 19.3 µM (active)
C=CC(=O)Nc1cc2c(Nc3ccc(F)c(Cl)c3)ncnc2cc1OCCCN1CCOCC1 | 21.7 µM (active)
CC1(C)O[C@@H]2C[C@@H]3[C@H]4C[C@@H](F)C5=CC(=O)C=C[C@]5(C)[C@@]4(F)[C@@H](O)C[C@]3(C)[C@]2(C(=O)CO)O1 | inactive
OCCCNc1cc(-c2ccnc(Nc3cccc(Cl)c3)n2)ccn1 | 0.193 µM (active)
CCC[C@H](NC(=O)C(C#N)=Cc1cccc(Br)n1)c1ccccc1 | 27.3 µM (active)
C=CC(=O)Nc1cccc(Oc2nc(Nc3ccc(N4CCN(C)CC4)cc3)ncc2Cl)c1 | 17.2 µM (active)
Nc1ccccc1NC(=O)c1ccc(CNc2nccc(-c3cccnc3)n2)cc1 | 4.85 µM (active)
Cc1nc(Nc2n[nH]c3c2CN(C(=O)N[C@H](CN(C)C)c2ccccc2)C3(C)C)c2sccc2n1 | 2.43 µM (active)
Cc1ccc(C(=O)Nc2ccc(CN3CCN(C)CC3)c(C(F)(F)F)c2)cc1C#Cc1cnc2cccnn12 | 6.85 µM (active)
CN1CCN(c2ccc3nc(-c4c(N)c5c(F)cccc5[nH]c4=O)[nH]c3c2)CC1 | 17.2 µM (active)
CNC(=O)c1ccc(-c2cnc3ncc(Cc4ccc5ncccc5c4)n3n2)cc1F | inactive
C=CC(=O)Nc1cc2c(Nc3ccc(F)c(Cl)c3)ncnc2cc1C#CC(C)(C)N1CCN(C)CC1 | 21.7 µM (active)
Cc1c(C)n(Cc2ccc(-c3ccccc3C(=O)O)cc2)c2ccc(C(=O)N[C@@H](C)c3ccc([N+](=O)[O-])cc3)cc12 | 0.769 µM (active)
O=C(O)[C@H](Cc1c[nH]c2ccccc12)N1C(=O)c2ccccc2C1=O | inactive
COc1c(N2C[C@@H]3CCCN[C@H]3C2)c(F)cc2c(=O)c(C(=O)O)cn(C3CC3)c12 | inactive

Compound | Potency
COCCn1c2c([n+](Cc3cnccn3)c1C)C(=O)c1ccccc1C2=O | 0.0343 µM (active)
C=C1C(=CC=C2CCC[C@]3(C)[C@@H]([C@H](C)C=C[C@H](C)C(C)C)CC[C@@H]23)C[C@@H](O)C[C@@H]1O | 2.17 µM (active)
COC(=O)[C@]12CCC(C)(C)C[C@@H]1[C@@H]1C(=O)C=C3[C@@]4(C)C=C(C#N)C(=O)C(C)(C)[C@@H]4CC[C@@]3(C)[C@]1(C)CC2 | 0.968 µM (active)
Nc1cc(C(F)(F)F)c(-c2cc(N3CCOCC3)nc(N3CCOCC3)n2)cn1 | 1.22 µM (active)
Nc1nc(-c2nn(Cc3ccccc3F)c3ncccc23)nc(N)c1N1CCOCC1 | inactive
Nc1nc(NCCNc2ncc(-n3ccnc3)c(-c3ccc(Cl)cc3Cl)n2)ccc1[N+](=O)[O-] | 24.3 µM (active)
CCOc1cc2ncc(C#N)c(Nc3ccc(F)c(Cl)c3)c2cc1NC(=O)C=CCN(C)C | 7.69 µM (active)
CC(NCc1ccc2c(c1)nc(NC(=O)c1ccc(-c3cn[nH]c3)s1)n2CC(C)(C)O)C(C)(C)C (stereo not given) | 0.968 µM (active)
CN(C)CC=CC(=O)Nc1cc2c(Nc3ccc(F)c(Cl)c3)ncnc2cc1O[C@H]1CCOC1 | 21.7 µM (active)
N#Cc1c(O)c2c(-c3ccc(-c4ccccc4O)cc3)csc2[nH]c1=O | inactive
COc1cc2nccc(Oc3ccc(NC(=O)C4(C(=O)Nc5ccc(F)cc5)CC4)cc3)c2cc1OC | 15.3 µM (active)
CN(C)CCCN=c1c2ccccc2n(C)c2[nH]c(=O)n(C)c(=O)c12 | 7.69 µM (active)
C[C@@H]1COC(Nc2ccc3ncnc(Nc4ccc(OCc5nccs5)c(Cl)c4)c3c2)=N1 | 24.3 µM (active)
CS(=O)(=O)c1ccc(-c2cnc(N)c(C(=O)Nc3ccccc3)n2)cc1 | inactive
CCCCOc1c(C(=O)c2c(F)cc(C)cc2F)cnc2n[nH]cc12 | 6.11 µM (active)
CC(C)C[C@H](NC(=O)CNC(=O)c1cc(Cl)ccc1Cl)B(O)O | 0.344 µM (active)
CC(C)c1nn(-c2c(Cl)cccc2Cl)c2nc(Cc3ccc(OCCO)cc3)[nH]c(=O)c12 | 0.0544 µM (active)
O=C(Nc1nc2cccc(-c3ccc(CN4CCS(=O)(=O)CC4)cc3)n2n1)C1CC1 | 27.3 µM (active)
Cc1cnc(Nc2ccc(F)cc2Cl)nc1-c1c[nH]c(C(=O)N[C@H](CO)c2cccc(Cl)c2)c1 | 0.432 µM (active)
CC1COC2(CCN(c3nc(=O)c4cc(C(F)(F)F)cc([N+](=O)[O-])c4s3)CC2)O1 (stereo not given) | inactive
